Results as given in PubChem BioAssay (NCI).
Several values for one entry are separate records, joined by “and”; a condition that tells them apart may be missing. Identical values can stand only once. Compounds without any hit were thinned out: in the full panel of roughly 83,000, 20% have a hit.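 48-hour exposure, single concentration, 96-well plates; percent growth endpoint where 0 means no net growth. Active: below 10.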 Activity calls are given as the source filed them.

These compounds were tested on MDA-MB-468 breast (assay: NCI-60 one-dose screen, 48 h (100 = growth as untreated, 0 = no growth, -100 = all killed)). Conditions: 10 µM unless noted.

Row | Structure (SMILES) | growth
1 | CCCC(C)C1(CC)C(=O)NC(=O)N(C)C1=O (centres undefined) | 94.2% (inactive)
2 | COc1cc(/C=C\[N+](=O)[O-])ccc1O | 4.87% (active) and 65.1% (inactive)
3 | CN(C)CCCOc1ccc2c(c1)c(C(=O)C(=O)NCCO)cn2Cc1ccccc1 | 117% (inactive)
4 | CCCCOC(N)=O | 101% (inactive)
5 | CCN(CC)c1ccc2c(c1)OC(N)=C(C#N)C2c1cc(OC)c2c(c1)OCO2 (centres undefined) | -9.24% (active)
6 | O=C1NC(=O)C(=Cc2cn(C(=O)c3ccccc3)c3ccccc23)C(=O)N1 | 101% (inactive)
7 | CNC(=O)Oc1cccc(N(C)C)c1 | 92.7% (inactive)
8 | C[C@]12CCc3sc(NCCc4ccccc4)nc3C1=CC[C@@H]1[C@@H]2CC[C@]2(C)C(=O)CC[C@@H]12 | 32.9% (inactive)
9 | O=C1NC(=O)C(=Cc2cn(CCCCCCn3c4ccccc4c(=O)c4ccccc43)c3ccccc23)C(=O)N1 | -26% (active)
10 | O=C1OCCC1Br (centres undefined) | 106% (inactive)
11 | C/C(=C\c1cc(C(F)(F)F)n(-c2ccc(N)cc2)n1)[C@@H]1C[C@@H]2O[C@]2(C)CCC[C@H](C)[C@H](O)[C@@H](C)C(=O)C(C)(C)[C@@H](O)CC(=O)O1 | -16.6% (active)
12 | Clc1ccc(N2COOC3(OOC2)C2CC4CC(C2)CC3C4)cc1 | 65.3% (inactive)
13 | [Cl][Hg][c]1ccc2ccccc2c1 | -83.2% (active)
14 | CC/C(=C/c1ccc(OC)cc1)[N+](=O)[O-] | -56.6% (active)
15 | COC(=O)[C@@]1(C)CC[C@]2(C)CC[C@]3(C)C4=CC=C5C(=CC(=O)C(O)=C5C)[C@]4(C)CC[C@@]3(C)[C@@H]2C1 | -66.9% (active)
16 | CCC(/C=C(C)/C=C/C(=O)c1c(O)c(-c2ccc(O)cc2)c[nH]c1=O)CO (centres undefined) | 98.5% (inactive)
17 | CC(=O)Nc1nc2c(s1)C1=CC[C@H]3[C@@H]4CC[C@H](OC(C)=O)[C@@]4(C)CC[C@@H]3[C@@]1(C)CC2 | 55.7% (inactive)
18 | CCCCCCCCCCCCCCCCCC1OC[C@H](COC(=O)O[C@@H](C(=O)O[C@H]2C[C@@]3(O)[C@@H](OC(=O)c4ccccc4)[C@@H]4[C@]5(OC(C)=O)CO[C@@H]5C[C@H](O)[C@@]4(C)C(=O)[C@H](OC(C)=O)C(=C2C)C3(C)C)[C@@H](NC(=O)c2ccccc2)c2ccccc2)O1 (some centres undefined) | 0.893% (active)
19 | C[C@@H]1C/C=C\C(=O)O[C@H](/C=C/C#C/C=C/C(C)(C)[C@@H](O)c2cccc(O)c2Br)[C@@H](C)/C=C/[C@H](C)C[C@H](OC(N)=O)C1 | 33.6% (inactive)
20 | CC(=O)O[C@H]1C[C@H](O[C@H]2[C@@H](O)C[C@H](O[C@H]3[C@@H](O)C[C@H](O[C@H]4CC[C@@]5(C)C(CCC6C5C[C@@H](O)[C@]5(C)[C@@H](C7=CC(=O)OC7)CC[C@]65O)C4)O[C@@H]3C)O[C@@H]2C)O[C@H](C)[C@H]1O[C@@H]1O[C@H](CO)[C@@H](O)[C@H](O)[C@H]1O (some centres undefined) | -56.2% (active)
21 | COc1cc(C2C3=C(CCCC3=O)N(CCO)c3cc4c(cc32)CCC4)cc(OC)c1OC (centres undefined) | 93.8% (inactive)
22 | COc1cc(C2=NN(c3ccccc3)C(c3sc(N(CCCl)CCCl)nc3Cl)C2)cc(OC)c1OC (centres undefined) | 87.9% (inactive)
23 | COc1cccc(/C=C/[N+](=O)[O-])c1 | 25.8% (inactive)
24 | CNc1ccc(C(=O)CC(O)CCC(C)C2OC(=O)CC(O)CC(=O)CC(O)CC(O)CC(O)CC(O)CC3(O)CC(O)C(C(=O)OC)C(CC(O[C@@H]4O[C@H](C)[C@@H](O)[C@H](N)[C@@H]4O)/C=C/C=C/C=C/C=C/C=C/C=C/C=C/C2C)O3)cc1 (some centres undefined) | 36.5% (inactive)
25 | COC(=O)C1CCC(NC(=O)c2csc([C@@H](C[C@H](C(C)C)N(C)C(=O)[C@@H](NC(=O)[C@H]3CCCCN3C)C(C)C)OC(C)=O)n2)CC1 (some centres undefined) | 27.9% (inactive)
26 | C[C@]12CC[C@H]3[C@@H](CC[C@]4(O)C[C@@H](O[C@@H]5O[C@H](CO)[C@@H](O[C@@H]6OC[C@@H](O)[C@H](O)[C@H]6O)[C@H](O)[C@H]5O)CC[C@]34C=O)[C@@]1(O)CC[C@@H]2C1=CC(=O)OC1 | 38.7% (inactive)
27 | Cn1cc(C=O)c2nccnc21 | 98.1% (inactive)
28 | C[C@]12CCc3sc(-c4ccc(Cl)cc4)nc3C1=CC[C@@H]1[C@@H]2CC[C@]2(C)C(=O)CC[C@@H]12 | 55.5% (inactive)
29 | C/C1=C/C(=O)O[C@@H]2C[C@@H](CC[C@H](C)/C=C\C=C\CC1)O[C@@](O)([C@@H]1CSC(=O)N1CO)C2 | 10.3% (inactive)
